About 83,000 compounds went through this panel and 20% of them were active in at least one assay; those are over-represented in the sample as a whole.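 48-hour exposure, single concentration, 96-well plates; percent growth endpoint where 0 means no net growth. Active: below 10.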 A number with no mark means an inactive call. Activity calls are given as the source filed them.
Each compound was assayed on MDA-MB-468 breast (assay: NCI-60 one-dose screen, 48 h (100 = growth as untreated, 0 = no growth, -100 = all killed)). Details: 10 µM unless noted.

SMILES | growth
O=C(NCCn1ccnc1)c1ccc(-c2nc3ccc4[nH]ncc4c3c3c2CCCC3)cc1 | 10.1%
CC1(C)CC[C@]2(CO)CC[C@]3(C)[C@](O)([C@H](O)C[C@@H]4[C@@]5(C)CCCNC(C)(C)[C@@H]5CC[C@]43C)[C@@H]2C1 | 81.3%
O=[N+]([O-])c1cccc(-c2nc3sccn3c2-c2ccnc(NCCNS(=O)(=O)c3ccc(C(F)(F)F)cc3)n2)c1 | 28.3%
O=C(NC(CSSCC(NC(=O)c1ccccc1)C(=O)O)C(=O)O)c1ccccc1 (stereo not drawn) | 111%
Cc1ccc2c(c1)=C/C(=C\c1cc(-c3ccccc3)oc1O)C(=O)N=2 | 109%
CC(C)(C)c1cc(O)c(C(C)(C)C)cc1O | 66.2%
CN(C)c1ccc(-c2ccc(-c3ccc(C(=N)N)cc3)s2)cc1 | -69.7% (active)
O=c1[nH][nH]c(-c2ccc(F)cc2)c1-c1nc2ccccc2s1 | 100%
CC(/C=N/NC(N)=S)Cc1ccc(C(C)C)cc1 (stereo not drawn) | 42.1%
C=C1C(=O)O[C@H]2[C@H]1CC/C(COC(=O)c1cc3cc(F)ccc3[nH]1)=C\CC[C@@]1(C)O[C@@H]21 | -63.2% (active)
C/C(=N\NC(=O)Cn1c(-c2ccc(S(C)(=O)=O)cc2)nc2ccccc21)c1ccc(Cl)cc1 | 98.3%
Nc1c(-c2nc3ccc(Br)cc3c(=O)[nH]2)nnn1-c1ccccc1 | 65.6%
COc1ccc(-c2cc(-c3cc(-c4ccc(OC)cc4)nc(N)n3)nc(N)n2)cc1 | 104%

From PubChem BioAssay (NCI)
